# Experimental data from PubChem BioAssay (NCATS).
# Inconclusive results are not listed. Where a call stands in place of a potency, no number is given. Activity calls are given as the source filed them. Unless noted, calls come from the whole dose curve; as a rule, active = well fitted curve in the direction sought with a large enough effect; inconclusive = small, poorly fitted or top-dose-only effect, or another doubt; inactive = no such curve, though single readings can be large; an effect the other way counts as inactive or inconclusive.
# Legend:
# [1] = biological target: Calcium and integrin-binding protein 1 (Homo sapiens) (UniProt Q99828); experiment: Primary qHTS for Identification of Calcium Integrin Binding Protein 1 (CIB1) Competitor (AID 1508620);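 note: GST tagged CIB1 binding a fluorescein labelled alphaIIb integrin peptide tracer; top concentration of the series differs between compounds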
# Procedure, shortened: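 CIB1-GST (1 uM final) and compound incubated 15 min at room temperature before adding FITC-alphaIIb peptide tracer (100 nM final). Competition for binding read by fluorescence polarization (ex 480, em 540) after another 15 min at room temperature.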
# [2] = biological target: Cytochrome P450 2D6 (Homo sapiens) (UniProt P10635); experiment: Cytochrome P450 family 2 subfamily D member 6 (CYP2D6) small molecule antagonists: luciferase biochemical (cell-free) qHTS assay (AID 1645840; active = well fitted curve in the direction sought with a large enough effect in the repeat runs; an effect the other way counts as inactive or inconclusive; note: nearly all actives have a fitted effect of over 55% in size; note: potency is the fitted concentration of half-maximal effect)
# Procedure, shortened: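 P450-Glo luminescent screen: recombinant CYP2D6 enzyme–proluciferin substrate mix preincubated with compound 10 min at room temperature, then NADPH regeneration added for 1 h at room temperature. Detection reagent added for 20 min; luciferin light read as relative luminescence units.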
# [3] = biological target: Cytochrome P450 2C9 (Homo sapiens) (UniProt P11712); experiment: Cytochrome P450 family 2 subfamily C member 9 (CYP2C9) small molecule antagonists: luciferase biochemical (cell-free) qHTS assay (AID 1645842; active = well fitted curve in the direction sought with a large enough effect in the repeat runs; an effect the other way counts as inactive or inconclusive; note: nearly all actives have a fitted effect of over 55% in size; note: potency is the fitted concentration of half-maximal effect)
# Procedure, shortened: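 Luminescence, after 20 min with luciferin detection reagent, reflected CYP2C9 turnover during a 1 h NADPH-driven reaction at 37C. Enzyme-substrate mix contained 0.4% bovine serum albumin and was preincubated with compound 10 min at room temperature.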
# [4] = Primary qHTS for inhibitors of nuclear receptor binding SET domain protein 2 (NSD2) in an isogenic RCH-ACV NSD2 p.E1099K mutant (9B) (AID 1645876); note: nearly all actives have a fitted effect of over 70% in size; note: potency is the fitted concentration of half-maximal effect
# [5] = Primary qHTS for inhibitors of nuclear receptor binding SET domain protein 2 (NSD2) in an RCH-ACV wild type WT cells (2C) (AID 1645877); note: nearly all actives have a fitted effect of over 70% in size; note: potency is the fitted concentration of half-maximal effect
# [6] = biological target: N-terminal Xaa-Pro-Lys N-methyltransferase 1 (Homo sapiens) (UniProt Q9BV86); experiment: Confirmatory qHTS for Inhibitors of N-terminal methyltransferase 1 (NTMT1): MTaseGlo Assay (AID 1645874);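 note: luminescence from SAH made as NTMT1 methylates SPKRIA peptide using SAM; series mostly up to about 100 µM; nearly all actives have a fitted effect of over 65% in size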
# Procedure, shortened: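 qHTS format: NTMT1 125 nM, SAM 100 uM, peptide SPKRIA 1 uM final; 15 min compound preincubation, 30 min reaction at room temperature. MTase-Glo luminescence.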
# Sequence of Cytochrome P450 2C9 (Homo sapiens) (P11712 whole entry, looked up): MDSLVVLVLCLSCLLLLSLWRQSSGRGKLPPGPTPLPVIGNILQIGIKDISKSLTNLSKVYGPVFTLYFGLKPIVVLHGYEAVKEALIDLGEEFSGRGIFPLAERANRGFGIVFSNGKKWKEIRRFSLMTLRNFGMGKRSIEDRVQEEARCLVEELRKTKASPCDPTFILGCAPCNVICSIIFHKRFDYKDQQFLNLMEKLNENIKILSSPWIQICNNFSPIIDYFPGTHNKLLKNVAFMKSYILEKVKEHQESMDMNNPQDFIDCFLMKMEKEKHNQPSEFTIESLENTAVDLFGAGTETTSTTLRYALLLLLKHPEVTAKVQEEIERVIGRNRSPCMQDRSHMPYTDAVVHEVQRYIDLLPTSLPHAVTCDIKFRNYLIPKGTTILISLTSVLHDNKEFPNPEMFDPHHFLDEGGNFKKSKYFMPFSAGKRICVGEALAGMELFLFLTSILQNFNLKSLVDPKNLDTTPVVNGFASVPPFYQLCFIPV
# Sequence of Calcium and integrin-binding protein 1 (Homo sapiens) (Q99828 whole entry, looked up): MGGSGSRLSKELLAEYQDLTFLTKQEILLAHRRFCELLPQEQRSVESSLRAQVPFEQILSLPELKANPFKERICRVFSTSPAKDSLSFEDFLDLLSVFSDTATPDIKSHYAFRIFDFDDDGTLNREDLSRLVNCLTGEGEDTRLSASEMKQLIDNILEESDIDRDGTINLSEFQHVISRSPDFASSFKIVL
# Sequence of Cytochrome P450 2D6 (Homo sapiens) (P10635 whole entry, looked up): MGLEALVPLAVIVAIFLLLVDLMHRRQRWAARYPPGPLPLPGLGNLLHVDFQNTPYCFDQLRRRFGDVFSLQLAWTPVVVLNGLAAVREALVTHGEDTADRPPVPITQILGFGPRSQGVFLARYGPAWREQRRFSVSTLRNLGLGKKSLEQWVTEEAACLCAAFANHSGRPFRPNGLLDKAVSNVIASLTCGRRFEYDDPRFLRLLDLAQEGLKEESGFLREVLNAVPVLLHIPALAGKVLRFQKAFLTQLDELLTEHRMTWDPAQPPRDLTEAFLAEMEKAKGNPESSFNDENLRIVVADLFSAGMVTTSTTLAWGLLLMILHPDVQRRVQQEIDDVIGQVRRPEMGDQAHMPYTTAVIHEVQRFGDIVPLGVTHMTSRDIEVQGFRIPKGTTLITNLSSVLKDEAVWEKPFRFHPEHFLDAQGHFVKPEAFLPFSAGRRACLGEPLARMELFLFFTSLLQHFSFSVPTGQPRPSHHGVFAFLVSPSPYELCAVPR
# Sequence of N-terminal Xaa-Pro-Lys N-methyltransferase 1 (Homo sapiens) (Q9BV86 whole entry, looked up): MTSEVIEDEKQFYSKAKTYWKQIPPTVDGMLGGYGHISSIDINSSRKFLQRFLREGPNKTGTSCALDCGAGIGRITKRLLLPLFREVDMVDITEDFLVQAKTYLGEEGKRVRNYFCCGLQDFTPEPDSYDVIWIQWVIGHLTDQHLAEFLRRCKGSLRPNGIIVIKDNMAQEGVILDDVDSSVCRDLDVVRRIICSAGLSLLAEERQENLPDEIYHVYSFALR
SMILES,Potency [1],Potency [2],Potency [3],Potency [4],Potency [5],Potency [6]
CCC(COC)n1nnc2c(Nc3ccc(OC)cc3C)nc(C)cc21 (stereo unspecified),inactive,10.7 µM (active),7.56 µM (active),inactive,inactive,
Cc1nc(C)c(-c2ccc(C3CCC(CC(=O)O)CC3)cc2)nc1C(N)=O (stereo unspecified),inactive,inactive,inactive,inactive,inactive,
CCn1c(=O)c(-c2ccn[nH]2)cc2c(C)nc(N)nc21,inactive,inactive,26.8 µM (active),0.934 µM (active),1.18 µM (active),inactive
O=C(CCCCN1CCOCC1)Nc1ccc(-c2cccnc2)cc1,inactive,6.01 µM (active),inactive,inactive,inactive,
NC(=O)Nc1cc(-c2cccc(F)c2)sc1C(=O)NC1CCCNC1 (stereo unspecified),inactive,inactive,inactive,0.0728 µM (active),0.0817 µM (active),
COc1ccccc1Oc1ccc(N(Cc2cccnc2)S(=O)(=O)CC(F)(F)F)cc1,inactive,13.5 µM (active),1.9 µM (active),inactive,inactive,
